Data: PubChem BioAssay (EPA / NIEHS)
Where “and” joins values, the source holds several entries; their conditions need not be identical. Equal values may be shown once. More than one record can exist for a structure, and the calls need not agree. Calls of active or inactive are those of the source. How the source made its calls: active means hit-call score of the fitted dose curve at least 0.9, where 1 is the maximum; inactive means score below 0.9.

Assays:
[1] = ATG_E_Box_CIS: Attagene CIS-FACTORIAL HepG2 Assay for human Enhancer Box (E-box) (AID 2282936); conditions: HepG2 E-box cis-reporter transcription, actives raise or lower the signal
In short: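 Fluorescent reporter fragments separated by capillary electrophoresis gave the signal; mRNA came from HepG2 cells transfected with cis-element reporters and treated 24 h. Curves fitted bidirectionally relative to DMSO controls.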

[2] = ATG_M_61_CIS: Attagene CIS-FACTORIAL HepG2 Assay for M61 Transcription Factor (Internal Marker) (AID 2282937); conditions: HepG2 Attagene CIS-FACTORIAL M61 internal marker reporter; actives raise or lower the signal
In short: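 Multiplexed reporter mRNA assay, HepG2 human hepatoma cells, 24 h treatment. Signal: FAM-labelled, HpaI-digested RT-PCR fragments by CE. Fit: bidirectional, baseline DMSO.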

[3] = ATG_EGR_CIS: Attagene CIS-FACTORIAL HepG2 Assay for human Early Growth Response 1 (EGR1) (AID 2282938); conditions: HepG2 Attagene CIS-FACTORIAL EGR reporter mRNA; actives raise or lower the signal
In short: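 Multiplexed cis-reporter system in human hepatoma HepG2 cells, transiently transfected. Cells are dosed for 24 h; reporter transcripts are amplified, fluorescently tagged and sized by capillary electrophoresis, with DMSO as negative control.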

[4] = ATG_M_19_CIS: Attagene CIS-FACTORIAL HepG2 Assay for M19 Transcription Factor (Internal Marker) (AID 2282939); conditions: HepG2 Attagene CIS-FACTORIAL M19 internal marker reporter; actives raise or lower the signal
In short: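 Internal marker readout, fitted in both directions against DMSO, from HepG2 cells carrying transfected cis-element reporter constructs; RT-PCR and capillary electrophoresis of reporter mRNA after 24 h exposure.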

[5] = ATG_ERE_CIS: Attagene CIS-FACTORIAL HepG2 Assay for Estrogen Response Element (ERE) (AID 2282940); conditions: HepG2 ERE cis-reporter, Attagene RNA transcript; actives raise or lower the signal
In short: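 After 24 h compound treatment, RNA from transfected HepG2 cells was reverse-transcribed, reporter cDNA PCR-amplified, FAM-labelled, HpaI-cut and resolved by capillary electrophoresis. ERE-driven cis reporter transcripts reflect endogenous factors; gain or loss scored against DMSO.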

[6] = ATG_Ets_CIS: Attagene CIS-FACTORIAL HepG2 Assay for human Erythroblast Transformation Specific (ETS) (AID 2282941); conditions: HepG2 ETS cis-reporter transcription, actives raise or lower the signal
In short: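 RT-PCR/capillary electrophoresis fluorescence read-out of reporter mRNA; HepG2 transient multi-reporter transfection; 24 h compound exposure; gain or loss of signal fitted bidirectionally relative to DMSO.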

[7] = biological target: Hepatocyte nuclear factor 3-beta (Homo sapiens) (UniProt Q9Y261); assay: ATG_FoxA2_CIS: Attagene CIS-FACTORIAL HepG2 Assay for human Forkhead box A2 (FOXA2) (AID 2282942); conditions: HepG2 cis-reporter transcription factor activity, 24 h; actives raise or lower the signal
Hepatocyte nuclear factor 3-beta (Homo sapiens), sequence (Q9Y261 whole entry, looked up): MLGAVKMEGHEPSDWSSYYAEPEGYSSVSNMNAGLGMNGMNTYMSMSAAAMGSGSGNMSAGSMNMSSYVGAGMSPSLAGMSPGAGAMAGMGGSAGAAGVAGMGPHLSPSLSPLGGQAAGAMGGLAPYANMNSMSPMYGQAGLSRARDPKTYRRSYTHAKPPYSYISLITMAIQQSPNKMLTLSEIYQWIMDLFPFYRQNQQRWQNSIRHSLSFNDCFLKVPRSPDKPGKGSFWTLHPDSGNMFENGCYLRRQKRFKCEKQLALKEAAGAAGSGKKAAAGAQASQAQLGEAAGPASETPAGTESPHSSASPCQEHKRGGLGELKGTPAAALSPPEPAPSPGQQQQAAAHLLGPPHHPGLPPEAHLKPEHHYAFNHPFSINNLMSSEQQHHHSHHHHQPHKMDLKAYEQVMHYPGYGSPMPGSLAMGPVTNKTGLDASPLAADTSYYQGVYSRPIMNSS
In short: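 Multiplexed cis-element reporter assay in transiently transfected HepG2. Twenty-four hours post-dosing, RNA was reverse-transcribed, amplified, FAM-labelled, HpaI-digested and separated by CE. Activity gain or loss relative to DMSO.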

[8] = ATG_FoxO_CIS: Attagene CIS-FACTORIAL HepG2 Assay for human Forkhead box O (FoxO) (AID 2282943); conditions: HepG2 Attagene cis-reporter, FoxO element, mRNA; actives raise or lower the signal
In short: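 Endogenous transcription factor activity read from multiplexed cis-promoter reporter transcripts in transiently transfected HepG2, 24 h after dosing. Reporter RNA measured via RT-PCR plus capillary electrophoresis of FAM-labeled products; gain or loss relative to DMSO.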

[9] = ATG_GATA_CIS: Attagene CIS-FACTORIAL HepG2 Assay for human GATA Binding Protein (AID 2282944); conditions: HepG2 GATA cis-element reporter, Attagene multiplex mRNA; actives raise or lower the signal
In short: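 Reporter transcripts from a GATA cis-regulated unit, among multiplexed reporters in transfected HepG2 cells, were measured by RT-PCR with capillary electrophoresis after 24 h dosing. Induction or loss scored relative to DMSO.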

[10] = ATG_GLI_CIS: Attagene CIS-FACTORIAL HepG2 Assay for human Zinc Finger Protein GLI1 (AID 2282945); conditions: HepG2, Attagene cis-factorial reporter mRNA, GLI element; actives raise or lower the signal
In short: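 Bidirectional curve fits relative to DMSO, using reporter mRNA levels from RT-PCR plus capillary electrophoresis. Cells were HepG2 transiently carrying cis-regulated reporter constructs, harvested 24 h after dosing.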

[11] = ATG_GRE_CIS: Attagene CIS-FACTORIAL HepG2 Assay for human Glucocorticoid Response Elements (GRE) (AID 2282947); conditions: HepG2 GRE cis-reporter, Attagene multiplex mRNA; actives raise or lower the signal
In short: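 Multiplexed cis-reporter mRNA induction, HepG2, 24 h post-dose. RT-PCR, FAM-labelled, HpaI-digested amplicons by CE. Bidirectional fit vs DMSO.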

[12] = ATG_ISRE_CIS: Attagene CIS-FACTORIAL HepG2 Assay for human Interferon Regulatory Factor 1 (IRF1) binding to an Interferon-Stimulated Response Element (ISRE) (AID 2282948); conditions: HepG2 ISRE cis-reporter (Attagene), mRNA transcription readout; actives raise or lower the signal
In short: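 Read-out: fluorescent RT-PCR products resolved by capillary electrophoresis, reporting endogenous transcription factor activity via ISRE-driven reporter mRNA in transfected HepG2 cells dosed for 24 h; gain or loss fitted relative to DMSO.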

[13] = ATG_M_32_CIS: Attagene CIS-FACTORIAL HepG2 Assay for M32 Transcription Factor (Internal Marker) (AID 2282949); conditions: HepG2 Attagene cis-factorial M32 reporter, mRNA; actives raise or lower the signal;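 further: background control marker of the multiplexed CIS panel rather than a real target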
In short: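 Transient MRTU transfection of HepG2; 24 h compound treatment; TriZol RNA, oligo(dT) RT, reporter PCR, 6-FAM primer extension, HpaI cut, CE. Gain/loss of signal vs DMSO.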

[14] = biological target: Hypoxia-inducible factor 1-alpha (Homo sapiens) (UniProt Q16665); assay: ATG_HIF1a_CIS: Attagene CIS-FACTORIAL HepG2 Assay for human Hypoxia Inducible Factor 1 (HIF1A) (AID 2282951); conditions: HepG2 Attagene cis-factorial HIF1a reporter transcription; actives raise or lower the signal
Hypoxia-inducible factor 1-alpha (Homo sapiens), sequence (Q16665 whole entry, looked up): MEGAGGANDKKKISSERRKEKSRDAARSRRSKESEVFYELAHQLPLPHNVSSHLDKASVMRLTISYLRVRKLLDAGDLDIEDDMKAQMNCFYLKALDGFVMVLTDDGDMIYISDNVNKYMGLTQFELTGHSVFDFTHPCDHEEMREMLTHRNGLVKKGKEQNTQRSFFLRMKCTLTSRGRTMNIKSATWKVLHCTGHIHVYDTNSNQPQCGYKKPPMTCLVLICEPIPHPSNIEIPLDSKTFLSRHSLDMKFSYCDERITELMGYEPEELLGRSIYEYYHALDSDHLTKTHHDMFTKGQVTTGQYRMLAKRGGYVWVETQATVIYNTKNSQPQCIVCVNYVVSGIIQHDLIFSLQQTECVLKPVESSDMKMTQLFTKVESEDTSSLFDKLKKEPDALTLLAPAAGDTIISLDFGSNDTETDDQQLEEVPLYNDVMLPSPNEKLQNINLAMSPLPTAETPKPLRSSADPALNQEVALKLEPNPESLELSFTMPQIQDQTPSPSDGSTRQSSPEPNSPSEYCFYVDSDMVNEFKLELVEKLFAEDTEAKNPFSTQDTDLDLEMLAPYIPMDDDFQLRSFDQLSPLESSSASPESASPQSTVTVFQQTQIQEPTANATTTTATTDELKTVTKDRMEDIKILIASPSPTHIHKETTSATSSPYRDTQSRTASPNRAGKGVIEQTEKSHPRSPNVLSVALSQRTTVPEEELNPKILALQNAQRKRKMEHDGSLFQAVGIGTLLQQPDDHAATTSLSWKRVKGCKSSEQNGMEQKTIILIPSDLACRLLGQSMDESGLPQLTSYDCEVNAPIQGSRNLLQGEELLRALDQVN
In short: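 Cis-element reporter constructs were transiently transfected into HepG2 cells, which were treated for 24 h; reporter RNA was reverse-transcribed, amplified, labelled and resolved by capillary electrophoresis.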

[15] = biological target: Hepatocyte nuclear factor 6 (Homo sapiens) (UniProt Q9UBC0); assay: ATG_HNF6_CIS: Attagene CIS-FACTORIAL HepG2 Assay for human Hepatocyte Nuclear Factor 6 (HNF6) (AID 2282952); conditions: HepG2 Attagene cis-factorial HNF6 reporter transcription; actives raise or lower the signal
Hepatocyte nuclear factor 6 (Homo sapiens), sequence (Q9UBC0 whole entry, looked up): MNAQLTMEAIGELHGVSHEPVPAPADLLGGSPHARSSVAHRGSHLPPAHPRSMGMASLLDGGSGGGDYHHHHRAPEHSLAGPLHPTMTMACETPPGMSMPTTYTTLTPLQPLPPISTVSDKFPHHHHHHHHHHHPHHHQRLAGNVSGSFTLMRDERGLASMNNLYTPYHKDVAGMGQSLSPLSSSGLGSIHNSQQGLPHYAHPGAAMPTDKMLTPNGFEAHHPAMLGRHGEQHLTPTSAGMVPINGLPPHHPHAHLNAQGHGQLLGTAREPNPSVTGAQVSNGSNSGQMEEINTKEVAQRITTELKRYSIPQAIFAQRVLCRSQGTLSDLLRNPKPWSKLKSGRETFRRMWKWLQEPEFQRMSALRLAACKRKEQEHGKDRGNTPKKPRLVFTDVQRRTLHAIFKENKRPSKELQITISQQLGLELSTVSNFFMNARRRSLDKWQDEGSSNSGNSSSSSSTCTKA
In short: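 Activity values derive from bidirectional fitting against DMSO of reporter mRNA levels, measured by capillary electrophoresis of labelled RT-PCR products from HepG2 cells exposed 24 h.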

[16] = biological target: Heat shock factor protein 1 (Homo sapiens) (UniProt Q00613); assay: ATG_HSE_CIS: Attagene CIS-FACTORIAL HepG2 Assay for human Heat Shock Transcription Factor 1 (HSE) (AID 2282953); conditions: HepG2 HSE cis-reporter, Attagene RNA transcription; actives raise or lower the signal
Heat shock factor protein 1 (Homo sapiens), sequence (Q00613 whole entry, looked up): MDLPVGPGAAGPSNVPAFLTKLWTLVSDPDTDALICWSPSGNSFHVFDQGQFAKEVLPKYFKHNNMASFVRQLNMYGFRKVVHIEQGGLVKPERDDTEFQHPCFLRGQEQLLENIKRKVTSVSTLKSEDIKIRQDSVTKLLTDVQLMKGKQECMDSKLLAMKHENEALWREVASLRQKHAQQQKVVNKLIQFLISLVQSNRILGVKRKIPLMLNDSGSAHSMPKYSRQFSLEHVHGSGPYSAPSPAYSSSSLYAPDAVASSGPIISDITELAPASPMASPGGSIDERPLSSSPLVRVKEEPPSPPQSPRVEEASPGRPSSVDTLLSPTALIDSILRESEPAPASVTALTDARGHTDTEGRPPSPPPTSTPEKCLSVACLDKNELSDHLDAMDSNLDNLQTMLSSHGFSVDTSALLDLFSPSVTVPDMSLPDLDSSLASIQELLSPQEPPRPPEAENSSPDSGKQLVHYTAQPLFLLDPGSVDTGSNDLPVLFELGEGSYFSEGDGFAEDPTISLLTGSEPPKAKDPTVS
In short: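 Endogenous transcription factor activity in transiently transfected HepG2, read as reporter mRNA by RT-PCR with fluorescent capillary electrophoresis after 24 h. Gain or loss of signal fitted versus DMSO baseline.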

[17] = ATG_MRE_CIS: Attagene CIS-FACTORIAL HepG2 Assay for human Metal Responsive Element (MRE) (AID 2282954); conditions: HepG2 MRE cis-reporter transcription, Attagene multiplex; actives raise or lower the signal
In short: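 Multiplexed cis-reporter assay in human HepG2 liver cells, 24 h incubation with test chemical. Reporter transcripts measured by RT-PCR and capillary electrophoresis; values from bidirectional curve fitting versus DMSO.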

[18] = ATG_PBREM_CIS: Attagene CIS-FACTORIAL HepG2 Assay for human Phenobarbital-responsive Enhancer Module (PBREM) (AID 2282955); conditions: HepG2 PBREM cis-reporter, Attagene multiplexed transcription; actives raise or lower the signal
In short: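 Multiplexed cis-reporter readout in human hepatoma HepG2 cells; PBREM-regulated transcript quantified after 24 h exposure by fluorescent RT-PCR fragment analysis. Signal changes up or down fitted relative to DMSO.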

[19] = biological target: Bile acid receptor (Homo sapiens) (UniProt Q96RI1); assay: ATG_IR1_CIS: Attagene CIS-FACTORIAL HepG2 Assay for human Nuclear Receptor Subfamily 1 Group H Member 4 (NR1H4), IR1 submotif (AID 2282946); conditions: IR1 reporter transcription, actives raise or lower the signal
Bile acid receptor (Homo sapiens), sequence (Q96RI1 whole entry, looked up): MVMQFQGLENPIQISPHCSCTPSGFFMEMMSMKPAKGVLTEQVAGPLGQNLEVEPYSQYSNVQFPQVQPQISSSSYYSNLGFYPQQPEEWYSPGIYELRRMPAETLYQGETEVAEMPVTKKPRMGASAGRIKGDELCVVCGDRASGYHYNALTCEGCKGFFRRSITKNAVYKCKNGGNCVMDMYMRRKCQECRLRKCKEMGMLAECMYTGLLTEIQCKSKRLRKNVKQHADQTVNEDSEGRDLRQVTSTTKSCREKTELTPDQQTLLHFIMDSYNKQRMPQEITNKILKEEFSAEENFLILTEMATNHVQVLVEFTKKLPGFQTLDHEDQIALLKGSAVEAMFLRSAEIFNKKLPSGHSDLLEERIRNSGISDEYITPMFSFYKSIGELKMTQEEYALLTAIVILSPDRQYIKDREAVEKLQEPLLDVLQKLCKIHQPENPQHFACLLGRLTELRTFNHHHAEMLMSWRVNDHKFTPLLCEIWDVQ
In short: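 HepG2 cells transiently transfected with multiplexed cis-element reporter units read endogenous transcription factor activity. After 24 h compound exposure, reporter mRNA was quantified by RT-PCR, fluorescent labelling, HpaI digestion and capillary electrophoresis; bidirectional fitting versus DMSO baseline.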

[20] = ATG_M_06_CIS: Attagene CIS-FACTORIAL HepG2 Assay for M06 Transcription Factor (Internal Marker) (AID 2282950); conditions: HepG2 Attagene CIS-FACTORIAL M06 internal marker reporter; actives raise or lower the signal
In short: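 Serves as a background control readout. Transfected HepG2 exposed to compounds for 24 h, then reporter transcripts quantified by fluorescent RT-PCR and capillary electrophoresis. Both directions fitted against DMSO baseline.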

Measured: AC50

Clc1ccc(Cl)cc1
active: [14] 5.24 µM | [16] 179 µM
inactive: [1] | [2] | [3] | [4] | [5] | [6] | [7] | [8] | [9] | [10] | [11] | [12] | [13] | [14] | [15] | [16] | [17] | [18]

CO/C=C(/C(=O)OC)c1ccccc1COc1cccc(C(F)(F)F)n1
active: [3] 28.8 µM | [19] 26.4 µM | [17] 44.3 µM
not listed: [11] | [20]
inactive: all other assays above

O=C(O)C(F)(F)C(F)(F)C(F)(F)C(F)(F)C(F)(F)C(F)(F)C(F)(F)C(F)(F)F
inactive: [1] | [2] | [3] | [4] | [6] | [7] | [9] | [10] | [19] | [11] | [13] | [14] | [15] | [17]
active: [3] 150 µM and 50 µM | [5] 39.4 µM and 38.2 µM and 15.2 µM | [14] 50 µM | [17] 210 µM and 50 µM

ClC(Cl)=C(c1ccc(Cl)cc1)c1ccc(Cl)cc1
active: [1] 58.3 µM and 24.8 µM | [4] 129 µM | [5] 14 µM [middle of 4 runs] | [9] 155 µM | [10] 131 µM and 63.1 µM and 121 µM | [19] 21.5 µM and 27.7 µM and 184 µM | [14] 169 µM | [16] 174 µM | [17] 156 µM
inactive: [1] | [2] | [3] | [4] | [6] | [7] | [8] | [9] | [10] | [19] | [11] | [13] | [20] | [14] | [15] | [16] | [17] | [18]

CCCCCCCCCc1ccc(O)cc1
active: [1] 63.2 µM | [9] 49.7 µM | [10] 184 µM | [13] 166 µM | [14] 178 µM | [15] 145 µM | [17] 17.5 µM
inactive: [1] | [2] | [3] | [4] | [6] | [7] | [9] | [10] | [12] | [13] | [14] | [15] | [16] | [17] | [18]
